We go through 40 molecules from PubChem BioAssay (EPA / NIEHS).

Structures are written as SMILES. “And” between values parts separate entries of the source, which are not always exact repeats. Equal values may be shown once. The source made the active and inactive calls. Rule for the calls: active = hit-call score of the fitted dose curve at least 0.9, where 1 is the maximum; inactive = score below 0.9.

Read-out in this assay: Collagen I, COL1A1 (gene 1277)
Nature of the assay: BSK_MyoF_CollagenI: BioMAP Diversity Plus: MyoF Assay for Collagen I Biomarker Activity (AID 2284238). The settings on record: primary human lung fibroblasts. The method, then: BSK_MyoF is a cell-based, multiplexed-readout assay that uses lung fibroblasts, […], with measurements taken at 24 hours after chemical dosing in a microplate: 96-well plate.BSK_MyoF_CollagenI is an assay component measured in the BSK_MyoF assay. It measures Collagen I antibody related to regulation of gene expression using ELISA technology.Data from the assay component BSK_MyoF_CollagenI was analyzed at the endpoint, BSK_MyoF_CollagenI, in the positive analysis fitting direction relative to DMSO as the negative control and baseline of activity. Using a type of binding reporter, gain or loss-of-signal activity can be used to understand protein changes. To generalize the intended target to other relatable targets, this assay endpoint is annotated to the 'cell adhesion molecules' intended target family, where the subfamily is 'collagen'.
The levels of cell surface (or secreted, indicated by the prefix "s") biomarker endpoints were measured by ELISA. Overt cytotoxicity to cells in confluent adherent cultures (all systems other than the BT system) was assessed by measuring total protein levels using sulforhodamine B (SRB) staining in parallel cultures at the time of biomarker measurements, indicated as SRB endpoints. For proliferation assays for adherent cell types, individual cell types are cultured at sub-confluence and relative cell numbers quantified by SRB staining at time points optimized for each system (48 h: 3C and CASM3C systems; 72 h: BT and HDF3CGF systems; 96 h: SAg system). SRB was performed by staining cells with 0.1% SRB after fixation with 10% TCA and reading wells at 560 nm.Viability and proliferation of PBMC (T cells) was quantified by Alamar Blue reduction for the SAg and BT systems. For PBMC viability (referred to as PBMC Cytotoxicity within the assay endpoint names), cells were plated (75,000/well in a 96-well plate) and then chemical samples added for 1 h before addition of activators, SEB and TSST-1 (20 ng/mL final concentration each). Cells were incubated for 90 h. Then, Alamar Blue (20 uL/well) (Invitrogen, Cat DAL1100) was added for 6 h, and the plates were read with a fluorescence microplate reader at 546/580 nm (excitation/emission). For PBMC proliferation, cells were plated and activated as above but incubated for only 16 h prior to addition of Alamar Blue. Plates were read after 6 h.
Consider `OCC(F)(F)C(F)(F)C(F)(F)C(F)F`, for which the outcome was inactive.

For the molecule `O=C(O)C(F)(F)C(F)(F)C(F)(F)C(F)(F)C(F)(F)C(F)(F)C(F)(F)C(F)(F)Cl`, the AC50 (in general, the concentration giving half of the maximal activity seen) was 19.3 µM (active).

In the case of `O=C(O)C(F)(F)C(F)(F)C(F)(F)C(F)(F)C(F)(F)C(F)(F)C(F)(F)C(F)(F)C(F)(F)C(F)(F)C(F)(F)C(F)(F)C(F)(F)F`, the outcome was inactive.

Consider `FC(F)(F)C(F)(F)C(F)(F)C(F)(F)C(F)(F)C(F)(F)C(F)(F)Br`, for which the result was inactive.

On to `O=C(O)C(F)(OC(F)(F)C(F)(OC(F)(F)C(F)(OC(F)(F)C(F)(F)C(F)(F)F)C(F)(F)F)C(F)(F)F)C(F)(F)F` (stereo not given), for which the result was inactive.

Turning to `O=C(O)C(F)(F)C(F)(F)C(F)(F)C(F)(F)C(F)(F)C(F)(F)C(F)(F)C(F)(F)C(F)(F)C(F)F`, the AC50 is 19 µM (active) and 16.1 µM (active).

As for `O=C(CC(=O)C(F)(F)C(F)(F)F)C(F)(F)F`, the result was inactive.

Take `C=CC(=O)OCC(F)(F)C(F)(F)C(F)(F)C(F)(F)C(F)(F)C(F)(F)C(F)(F)F`: the result was inactive.

As to `FC(F)(F)C(F)(F)C(F)(F)C(F)(F)C(F)(F)C(F)(F)CC1CO1` (stereo not given), the result was inactive.

On to `O=C(O)C(F)(F)C(F)(F)C(F)(F)C(F)(F)C(F)(F)C(F)(F)C(F)(F)C(F)(F)C(F)(F)C(F)(F)C(F)(F)C(F)(F)F`, for which the AC50 was 24.5 µM (active) and 18.6 µM (active).

With `FC(F)(I)C(F)(F)C(F)(F)C(F)(F)I`, the concentration at half-maximal activity (AC50) was 51.6 µM (active) and 46.4 µM (active) and 54.1 µM (active).

For the molecule `C=CC(F)(F)C(F)(F)C(F)(F)C(F)(F)C(F)(F)C(F)(F)C(F)(F)C(F)(F)C=C`, the outcome was inactive.

On to `CCN(CC)c1ccc2c(C)cc(=O)oc2c1`, for which the outcome was inactive.

For `C=C(C)C(=O)OCCC(F)(F)C(F)(F)C(F)(F)C(F)(F)C(F)(C(F)(F)F)C(F)(F)F`, the outcome was inactive.

For `Cc1ccc(S(=O)(=O)OCC(F)(F)C(F)(F)C(F)(F)C(F)(F)C(F)(F)C(F)F)cc1`, the outcome was inactive.

Consider `CCCCCCCCCCCCCCCC[N+](C)(C)Cc1ccccc1`, for which the AC50 was 0.987 µM (active).

As to `CC(=O)Nc1ccc(N=Nc2cc(C)ccc2O)cc1`, the result was inactive.

Consider `OCC(F)(F)C(F)(F)C(F)(F)F`, for which the outcome was inactive.

As for `O[Si](c1ccccc1)(c1ccccc1)c1ccccc1`, the AC50 is 31.3 µM (active).

As for `C#C[C@]1(O)CC[C@H]2[C@@H]3CCc4cc(OC)ccc4[C@H]3CC[C@@]21C`, the outcome was inactive.

As for `O=C(O)C=C(C(F)(F)F)C(F)(F)F`, the outcome was inactive.

As for `OCC(F)(F)C(F)(F)C(F)(F)C(F)(F)C(F)(F)C(F)(F)F`, the outcome was inactive.

`FC(F)(F)C(F)(F)C(F)(F)C(F)(F)C(F)(F)C(F)(F)C(F)(F)C(F)(F)CCS`: the outcome was inactive.

For the molecule `FC(F)(F)C(F)(F)C(F)(F)C(F)(F)C(F)(F)C(F)(F)C(F)(F)I`, the AC50 was 4.56 µM (active) and 3.16 µM (active).

With `O=C(O)C(F)(OC(F)(F)C(F)(OC(F)(F)C(F)(F)C(F)(F)F)C(F)(F)F)C(F)(F)F` (stereo not given), the outcome was inactive.

For `CS(C)(=O)=O`, the outcome was inactive.

Take `FC(F)(F)C(F)(F)C(F)(F)C(F)(F)C(F)(F)CCI`: the outcome was inactive.

With `NC(=O)C(F)(F)C(F)(F)C(F)(F)C(F)(F)F`, the outcome was inactive.

Regarding `CCCCOCCOCCOC(=O)CCCCC(=O)OCCOCCOCCCC`, the outcome was inactive.

On to `C=C(C)C(=O)OCC(F)(F)C(F)(F)C(F)(F)C(F)(F)C(F)(F)C(F)(F)C(F)(F)F`, for which the result was inactive.

On to `CO[Si](OC)(c1ccccc1)c1ccccc1`, for which the AC50 is 31.6 µM (active).

`FC(F)(Br)C(F)(F)C(F)(F)C(F)(F)C(F)(F)C(F)(F)Br`: the result was inactive.

Regarding `C=CC/C=C/C/C=C/C/C=C/C`, the outcome was inactive.

With `OCCCC(F)(F)C(F)(F)C(F)(F)C(F)(F)C(F)(F)C(F)(F)C(F)(F)F`, the AC50 is 49.1 µM (active) and 52.3 µM (active).

With `Oc1ccc(Nc2ccccc2)cc1`, the outcome was inactive.

For `CCc1ccc(C(c2ccc(CC)cc2)C(Cl)Cl)cc1`, the AC50 is 9.01 µM (active).

For `O=C(O)C(F)(F)C(F)(F)C(F)F`, the outcome was inactive.

For the molecule `FC(F)(F)C(F)(F)C(F)(F)C(F)(F)C(F)(F)C(F)(F)C(F)(F)C(F)(F)F`, the result was inactive.

Consider `CCCCCCC(C)OC(=O)CCCCC(=O)OC(C)CCCCCC` (stereo not given), for which the result was inactive.

Turning to `O=S(=O)(OCCOC(F)(F)F)C(F)(F)F`, the outcome was inactive.
